Reference: PubChem BioAssay
Potency and affinity values are given separately. Calls of active or inactive are those of the source.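 How the source made its calls: active means fitted dose curve reaches 40% lysis signal rise at or below the highest valid concentration tested for that sample; inconclusive means flat fit between 30% and 70%, or poor curve fit; inactive means signal falls, stays flat within 30%, or no crossing.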

Assay: C. neoformans lysis by adenylate kinase leakage – AK release luminescence, cherry-picks, dose response (AID 687000);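 further: luminescent detection of adenylate kinase leaking from lysed yeast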
Conditions: 4 h, 100% = twice the neutral-control signal; series mostly up to 15 µM

outcome, inactive:
CO[C@H]1CC[C@H]2CCOc3c(C#N)cccc3C(=O)N(C)C[C@@H](C)C(=O)N(C)C[C@H]1O2, C[C@@H]1CN([C@H](C)CO)C(=O)c2c(c3ccccc3n2C)-c2ccccc2CO[C@H]1CN(C)S(=O)(=O)c1ccc(Cl)cc1, CO[C@H]1CN(C)C(=O)c2cc(NS(=O)(=O)CC(F)(F)F)ccc2OC[C@@H](C)N(Cc2cccnc2)C[C@@H]1C, CC(C)C#Cc1ccc2c(c1)O[C@H](CN(C)C(=O)Cc1ccccn1)[C@H](C)CN([C@H](C)CO)S2(=O)=O, C[C@@H]1CN([C@@H](C)CO)C(=O)c2cc(NC(=O)Nc3cccc4ccccc34)ccc2O[C@@H]1CN(C)C(=O)Nc1ccccc1, O=C1CCC(C(=O)Nc2cccc(C(F)(F)F)c2)N1 (configuration not stated), O=C(Nc1ccccc1)N1CCCCN2[C@H](CO)[C@@H](c3ccc(C#CC4CC4)cc3)[C@@H]2C1, CC(C)NC(=O)Nc1cccc2c1O[C@H](CN(C)C)[C@H](C)CN([C@@H](C)CO)C2=O, COc1ccc(NC(=O)Nc2ccc3c(c2)C(=O)N([C@H](C)CO)C[C@H](C)[C@H](CN(C)C(=O)Cc2ccccc2)OCCCC[C@H](C)O3)cc1, COc1ccc(CN(C)C[C@@H]2Oc3ccc(NC(=O)Nc4ccc(F)cc4)cc3CC(=O)N([C@H](C)CO)C[C@H]2C)cc1, C[C@@H]1CN([C@@H](C)CO)C(=O)CCCn2nncc2CO[C@@H]1CN(C)Cc1cccc(C(F)(F)F)c1, C[C@@H]1CN([C@@H](C)CO)S(=O)(=O)c2ccc(C#CC3CC3)cc2O[C@H]1CN(C)CC1CCOCC1, C[C@@H]1CN([C@@H](C)CO)S(=O)(=O)c2ccc(C#Cc3ccc(F)cc3)cc2O[C@H]1CN(C)C(=O)NC1CCCC1, COc1ccccc1CN1CC[C@H]2[C@H](CO)Nc3ccc(C#Cc4ccccc4)cc3[C@H]21, C[C@H]1CN([C@@H](C)CO)C(=O)Cc2cc(NC(=O)Nc3ccccc3)ccc2O[C@H]1CN(C)C(=O)Nc1ccc2c(c1)OCO2, C[C@H](NC(=O)C[C@@H]1C=C[C@H](NC(=O)CN2CCOCC2)[C@@H](CO)O1)c1ccccc1, O=C(Nc1ccc(Cl)c([N+](=O)[O-])c1)c1ccco1, CC(=O)N1[C@@H](CO)[C@H](c2ccc(-c3ccccc3)cc2)[C@@H]1CNC(=O)C1CC1, CC(C)NC(=O)Nc1ccc2c(c1)CC(=O)N([C@@H](C)CO)C[C@@H](C)[C@@H](CN(C)Cc1ccc(Oc3ccccc3)cc1)O2, O=C(C[C@H]1CC[C@H]2[C@@H](COC[C@H](O)CN2Cc2cccc(Cl)c2)O1)Nc1nccs1, Cc1cc(C)c(NC(=O)C2CCCCN2C)c(C)c1 (configuration not stated), N#Cc1ccc(-c2ccc3c(c2)[C@H]2[C@H](CCN2C(=O)Cc2ccccc2)[C@@H](CO)N3)cc1, CCCNC(=O)N(C)C[C@@H]1Oc2ncc(C#CCc3ccccc3)cc2C(=O)N([C@@H](C)CO)C[C@@H]1C, CC=Cc1ccc2n(c1=O)C[C@@H]1[C@@H](CO)[C@H](C(=O)N3CCCCC3)N(Cc3ccccc3)[C@H]21 (mixture of isomers), CNC[C@H]1OCCCC[C@H](C)Oc2ccc(NC(=O)CCCN(C)C)cc2C(=O)N([C@H](C)CO)C[C@@H]1C, COc1ccc(-c2cnc3c(c2)C(=O)N([C@H](C)CO)C[C@H](C)[C@H](CN(C)Cc2ccc(F)cc2)O3)cc1, O=C(NC[C@@H]1[C@H](c2ccccc2)[C@@H](CO)N1C(=O)Cc1cccnc1)C1CCC1, Cc1noc(C)c1NC(=O)Nc1ccc2c(c1)C(=O)N(C)[C@@H]1CC[C@H](CC(=O)N[C@H]3CCN(Cc4ccccc4)C3)O[C@@H]1CO2, CC(C)NC(=O)N[C@H]1CC[C@@H](CCNC(=O)C2CC2)O[C@@H]1CO, C[C@@H]1CCCCO[C@H](CN(C)C(=O)Nc2ccc(F)cc2)[C@H](C)CN([C@@H](C)CO)C(=O)c2cc(NS(=O)(=O)c3ccc(Cl)cc3)ccc2O1, C[C@H]1CN([C@@H](C)CO)C(=O)Cc2cc(NC(=O)CCCCCC(=O)Nc3ccccc3N)ccc2O[C@H]1CN(C)Cc1ccc2c(c1)OCO2, CN1CCc2c(sc(N)c2C(=O)c2ccc(Cl)cc2)C1
